Data as given in PubChem BioAssay AID1578 (Sanford-Burnham Center for Chemical Genomics, 2009).
In all, about 290,000 compounds went through this assay and about 3,000 (1%) were called active. For the sample, actives were picked, then their nearest neighbours and some compounds at random. Unmarked numbers belong to inactive results. Cut-off read from the data, not from the text of the source: active = inhibition mostly above about 36% (no sharp cut-off); inactive = mostly below about 34%.

Experiment: inhibition of NOD1-driven NF-kB reporter – cell-based, luminescence, uHTS, primary screen (AID 1578);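 note: HEK-293T reporter cells stimulated with the NOD1 agonist gamma-tri-DAP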
Conditions: NOD1-driven NF-kB luciferase reporter cells, at 4 µM, hits give high values

Q: With Cc1ccc(S(=O)(=O)N(CC(=O)N/N=C/c2cccc(C)c2)c2cccc3cccnc23)cc1 as the molecule, how does the inhibition read?
A: -9%

Q: Which inhibition does the source give for OC(CC#CCN1CCCCC1)(c1ccccc1)c1ccccc1 here?
A: -4.1%

Q: Which inhibition does the source give for CCN(CC(=O)NC(C)(C)C)C(=O)COc1c(Cl)cc(Cl)c2ccc(C)nc12 here?
A: 49.3% (active)

Q: With Cc1cccc(N2CCN(c3ccc4cc(S(=O)(=O)N5CCCCC5)ccc4n3)CC2)c1C as the molecule, how does the inhibition read?
A: 25.6%

Q: Which inhibition does the source give for COc1ccc(-c2ncccc2OC(=O)C23CC4CC(CC(C4)C2)C3)cc1OC here?
A: -13.7%

Q: For Nc1nonc1-n1nnc(C(=O)N/N=C/c2ccc(OCc3ccccc3)cc2)c1COc1ccc(F)cc1, which inhibition is on record?
A: -0.6%

Q: Which inhibition does the source give for COc1ccc(C(=O)Nn2c(SCC(=O)NC3CCCCC3)nc3ccccc3c2=O)cc1 here?
A: 88% (active)

Q: Which inhibition does the source give for Cc1ccc2nc(Cl)c3nnnn3c2c1 here?
A: 83.8% (active)

Q: With Brc1ccc(OCc2cn3ccccc3n2)cc1 as the molecule, how does the inhibition read?
A: -41.6%

Q: For O=C(N/N=C/c1ccc(Cl)cc1)c1sccc1OCc1ccc(F)cc1, which inhibition is on record?
A: -25.8%

Q: Which inhibition does the source give for CC1CCCN(CC(=O)Nc2ccc(S(=O)(=O)N3CCCCCC3)cc2)C1 (centres undefined) here?
A: -8.7%

Q: Which inhibition does the source give for COc1ccc(O)c(/C=N/NC(=S)Nc2cccc(S(=O)(=O)N(C)C)c2)c1 here?
A: -37%

Q: With COc1ccc(C(=O)CSc2n[nH]c(N)n2)cc1 as the molecule, how does the inhibition read?
A: -10%

Q: Which inhibition does the source give for O=C(CN1CCN(c2ccccc2)CC1)Nc1ccc(Oc2ccccc2)cc1 here?
A: -2.2%

Q: With CN1C2CCC1/C(=C\c1ccccc1F)C(=O)/C2=C/c1ccccc1F as the molecule, how does the inhibition read?
A: 34.2%

Q: Which inhibition does the source give for O=c1[nH]c(/C(Cl)=C/c2c(F)cccc2Cl)nc2cc(Cl)ccc12 here?
A: 25.9%

Q: For O=C(O)CSc1cc(NS(=O)(=O)c2ccc(Br)cc2)c2ccccc2c1O, which inhibition is on record?
A: 5.8%

Q: Which inhibition does the source give for O=Nc1c(O)n(Cc2cccc(C(F)(F)F)c2)c2ccccc12 here?
A: 82.8% (active)

Q: Which inhibition does the source give for COC(=O)c1nn(-c2ccc3c(c2)OCO3)cc1O here?
A: -11.8%

Q: Which inhibition does the source give for Nc1ccc(-c2nc3ccccc3o2)cc1 here?
A: 5.8%

Q: Which inhibition does the source give for Cc1ccc(C)c(CN2CCC(CNC(=O)Nc3cccc(Cl)c3C)CC2)c1 here?
A: 2.1%

Q: With O=C(CC1C(=O)NCCN1Cc1ccc(-c2ccccc2)cc1)NCCCn1ccnc1 (centres undefined) as the molecule, how does the inhibition read?
A: -4.4%

Q: Which inhibition does the source give for COc1cc(CN2CCCC(N3CCN(c4ccc(F)cc4)CC3)C2)ccc1F (centres undefined) here?
A: 61.4%

Q: With N#C/C(=C(/O)c1ccc(F)cc1)c1nc2ccccc2s1 as the molecule, how does the inhibition read?
A: 61.2% (active)

Q: For O=C(CN1C(=O)NC2(CCCCC2)C1=O)N1CCN(S(=O)(=O)c2ccccc2)CC1, which inhibition is on record?
A: -35.1%

Q: Which inhibition does the source give for Cc1ccc(N2CCN(C(=O)c3cccs3)CC2)cc1C here?
A: 1.8%

Q: With CCCCCN1C=CC(=C2C(=O)c3ccccc3C2=O)C=C1 as the molecule, how does the inhibition read?
A: 93.3% (active)

Q: With COc1ccc(CN2CCC(n3nccc3NC(=O)c3ccc4c(c3)OCO4)CC2)cc1C as the molecule, how does the inhibition read?
A: -12.5%

Q: Which inhibition does the source give for CS(=O)(=O)N(CC(=O)NCCSCc1c(F)cccc1Cl)c1cccc([N+](=O)[O-])c1 here?
A: -2.1%

Q: For COc1ccc(NC(=O)Cc2c(F)c(F)c(F)c(F)c2F)cc1OC, which inhibition is on record?
A: 2.8%

Q: For Cc1nnc(SCC(=O)O)s1, which inhibition is on record?
A: -10.4%

Q: With Cc1sc2ncnc(NC3CCN(Cc4ccccc4)CC3)c2c1C as the molecule, how does the inhibition read?
A: 42.7%

Q: With COc1cc([N+](=O)[O-])ccc1NC(=S)NNC(=O)c1ccc2c(c1)OCO2 as the molecule, how does the inhibition read?
A: 15.2%

Q: With O=C1NCCc2c1[nH]c1c(Cl)ccc(Cl)c21 as the molecule, how does the inhibition read?
A: 79.2% (active)

Q: With CC(C(=O)N(C1CC1)C1(C(=O)Nc2ccccc2)CCCC1)N1C(=O)c2ccccc2C1=O (centres undefined) as the molecule, how does the inhibition read?
A: 7.8%

Q: Which inhibition does the source give for O=c1cc(C(F)(F)F)[nH]c(=S)n1-c1ccccc1 here?
A: -3.4%

Q: For Oc1[nH]c(=S)sc1/C=C1\C(c2ccccc2)=Nc2ccccc21, which inhibition is on record?
A: 72.5% (active)

Q: For CC(=O)COc1cc2c(-c3cc4ccccc4o3)cc(=O)oc2cc1C, which inhibition is on record?
A: 40.5%

Q: Which inhibition does the source give for C(=C\c1ccncc1)/c1ccccc1 here?
A: -7.3%

Q: With C=C1C(C(=O)Nc2ccc(F)cc2)C1C(=O)Nc1ccc(F)cc1 (centres undefined) as the molecule, how does the inhibition read?
A: 3.1%

Q: Which inhibition does the source give for CCOC(=O)C1(Cc2cccc(OC)c2)CCCN(C(=O)CCc2cccnc2)C1 (centres undefined) here?
A: -50.3%

Q: Which inhibition does the source give for Cc1nnc(SCC(=O)NC(=O)Nc2ccc3c(c2)OCCO3)s1 here?
A: -25.8%

Q: Which inhibition does the source give for Nc1nc(NCC(=O)O)nc(NCc2ccccc2)c1[N+](=O)[O-] here?
A: -13.3%

Q: With Cc1ccc(S(=O)(=O)Nc2cccc(C(=O)Nc3cc(C)ccn3)c2)cc1 as the molecule, how does the inhibition read?
A: -15.9%

Q: For O=C(CN1C(=O)S/C(=C\c2cccs2)C1=O)Nc1ccc(O)cc1C(=O)O, which inhibition is on record?
A: 38.9%

Q: Which inhibition does the source give for O=C(O)c1cccc(COc2ccc3c(c2)CCC3)c1 here?
A: 92.4% (active)

Q: Which inhibition does the source give for O=[N+]([O-])c1cccc(S(=O)(=O)Nc2ccc(S(=O)(=O)N3CCCC3)cc2)c1 here?
A: -4%

Q: With CCc1ccccc1NC(=S)NCCSc1ccc(Cl)cc1 as the molecule, how does the inhibition read?
A: -3.7%

Q: For CC(C)(C)N1CC(COc2ccccc2)OC1=O (centres undefined), which inhibition is on record?
A: -21.9%

Q: Which inhibition does the source give for COc1ccc(C(=O)/C=C/c2ccc(OCc3ccccc3)cc2)cc1CSCC(=O)O here?
A: 0.4%

Q: Which inhibition does the source give for O=C(CSc1cccc2cccnc12)OCC(=O)c1ccc(Br)cc1 here?
A: 3.3%

Q: For COc1ccc(Cl)cc1NC(=O)N(C)Cc1c(C)nn(C)c1C, which inhibition is on record?
A: -24.6%

Q: Which inhibition does the source give for COC(=O)c1nc(NC(=O)c2cc(OC)c(OC)c(OC)c2)n[nH]1 here?
A: 15.5%

Q: With N#C/C(=C(/O)c1ccc(-c2cccc([N+](=O)[O-])c2)o1)c1nc2ccccc2s1 as the molecule, how does the inhibition read?
A: 101% (active)

Q: With O=C(COC(=O)c1ccccc1Br)NCc1ccccc1 as the molecule, how does the inhibition read?
A: -32%

Q: With COc1ccccc1NS(=O)(=O)c1cc(NC(=O)c2ccc3ccccc3n2)ccc1Cl as the molecule, how does the inhibition read?
A: -24.5%

Q: Which inhibition does the source give for Clc1ccccc1-c1nn2c(-c3ccncc3)nnc2s1 here?
A: 64.5%

Q: For N#Cc1nc(Cc2ccccc2)oc1NCc1cccnc1, which inhibition is on record?
A: -33.9%

Q: Which inhibition does the source give for CN(C)S(=O)(=O)c1cccc(NC(=S)N/N=C/c2cc(Br)ccc2O)c1 here?
A: -11.2%

Q: For Cc1nc2ccccc2c2oc(C(=O)NCc3ccc4c(c3)OCO4)cc12, which inhibition is on record?
A: 38.5%

Q: For NNC(=O)c1cccc(COc2ccc3c(c2)CCC3)c1, which inhibition is on record?
A: 62.3%

Q: With OCCN1CCN(c2cc(C(F)(F)F)nc3ccccc23)CC1 as the molecule, how does the inhibition read?
A: -6.8%

Q: Which inhibition does the source give for NC(=O)CSc1nc2ccccc2c(=O)n1Cc1ccccc1 here?
A: -16%

Q: Which inhibition does the source give for N#Cc1cc([N+](=O)[O-])ccc1NC(=O)COC(=O)CC1CCCC1 here?
A: -12.2%

Q: With O=C(O)CCC(=O)Nc1ccc(N=Nc2ccccc2)cc1 as the molecule, how does the inhibition read?
A: -26.1%

Q: With COC(=O)C(CC(=O)O)NCc1ccco1 (centres undefined) as the molecule, how does the inhibition read?
A: -10.9%

Q: With COC(=O)c1ccccc1NC(=O)CSc1n[nH]c(-c2ccco2)n1 as the molecule, how does the inhibition read?
A: -8.4%

Q: Which inhibition does the source give for COc1ccc2[nH]c3c4c(ccc3c2c1)C(=O)C=CC4=O here?
A: 51% (active)

Q: Which inhibition does the source give for CC(C)(C)S(=O)(=O)/C(C#N)=N/Nc1ccc(C#N)cc1 here?
A: -38.5%

Q: For COc1ccccc1N1CCN(C(=O)CCCNC(=O)Cn2cnc3sc(C)c(C)c3c2=O)CC1, which inhibition is on record?
A: 17.8%

Q: Which inhibition does the source give for O=C(Nc1ccc(OC(F)(F)F)cc1)Nc1cccc([N+](=O)[O-])c1 here?
A: 75.1% (active)

Q: Which inhibition does the source give for COC(=O)Cc1[nH]n(-c2nc3ccccc3s2)c(=O)c1C(C)=O here?
A: -16.2%

Q: For CC(=O)OC1C2CCC1C([N+]1(C)CCCCC1)CC2 (centres undefined), which inhibition is on record?
A: -31.7%

Q: With Cc1cc(CNC(=O)Cn2cc([N+](=O)[O-])cn2)c2ccccc2n1 as the molecule, how does the inhibition read?
A: -28.9%

Q: With O=C(O)c1cccc(NC(=S)N/N=C/c2cccc(O)c2)c1 as the molecule, how does the inhibition read?
A: -6.8%

Q: For O=C1c2ccccc2-c2onc3c(Oc4ccccc4)cc(O)c1c23, which inhibition is on record?
A: -15.3%

Q: For Cn1cnc([N+](=O)[O-])c1S(=O)(=O)c1ccc(Cl)cc1, which inhibition is on record?
A: -30.1%

Q: With O=C(c1cc(COc2ccc3ncccc3c2)on1)N1CCC(O)CC1 as the molecule, how does the inhibition read?
A: 0.3%

Q: Which inhibition does the source give for NC(=O)c1ccccc1NC(=O)c1ccccc1S(=O)(=O)c1ccccc1[N+](=O)[O-] here?
A: -18.3%

Q: Which inhibition does the source give for COc1ccccc1CNc1nc(C)c(C(C)=O)s1 here?
A: 12.6%

Q: Which inhibition does the source give for CC(OC(=O)c1ccccc1O)C(=O)Nc1ccc(Cl)cn1 (centres undefined) here?
A: -43.7%

Q: With CCOC(=O)N1CCN(C(=O)CSCC(=O)Nc2nc(-c3ccc(-c4ccccc4)cc3)cs2)CC1 as the molecule, how does the inhibition read?
A: 58.2% (active)

Q: Which inhibition does the source give for Cc1ccccc1-n1c(SCc2csc(Nc3ccccc3)n2)nnc1-c1cccnc1 here?
A: -18.5%

Q: With CCC(=O)Nc1nc2c(s1)COc1ccccc1-2 as the molecule, how does the inhibition read?
A: 8.2%

Q: With Brc1ccc2[nH]c3c(N4CCc5ccccc5C4)ncnc3c2c1 as the molecule, how does the inhibition read?
A: -5.4%

Q: With CC(C)(C)NC(=O)C(c1ccccc1)N(Cc1ccco1)C(=O)c1csnn1 (centres undefined) as the molecule, how does the inhibition read?
A: -0.4%

Q: Which inhibition does the source give for CCOc1ccccc1N(C)S(=O)(=O)c1ccc2c(c1)N(C(C)=O)CCO2 here?
A: 5.2%

Q: Which inhibition does the source give for CC(C)NC(=O)C1CCN(C2CCN(C(=O)c3cc4c(s3)CCCCC4)CC2)CC1 here?
A: -13.9%

Q: Which inhibition does the source give for Cc1ccc(-n2nnc(-c3nccs3)n2)cc1 here?
A: 77.8% (active)
